These results are taken from PubChem BioAssay (Tox21).

Each structure is given as a SMILES string. Records with an inconclusive call do not appear. Where a call stands in place of a potency, no number is given. Activity calls are given as the source filed them. Calls come from the whole dose curve; as a rule, active = well fitted activation curve with a large enough effect in the signal ratio in the repeat runs (not every such curve was filed as active); inconclusive = weak or mixed curves, or effect the other way; inactive = no such curve, though single readings can be large or run the other way; the % refers to the signal ratio.

Glucocorticoid receptor (Homo sapiens), sequence (P04150 whole entry, looked up): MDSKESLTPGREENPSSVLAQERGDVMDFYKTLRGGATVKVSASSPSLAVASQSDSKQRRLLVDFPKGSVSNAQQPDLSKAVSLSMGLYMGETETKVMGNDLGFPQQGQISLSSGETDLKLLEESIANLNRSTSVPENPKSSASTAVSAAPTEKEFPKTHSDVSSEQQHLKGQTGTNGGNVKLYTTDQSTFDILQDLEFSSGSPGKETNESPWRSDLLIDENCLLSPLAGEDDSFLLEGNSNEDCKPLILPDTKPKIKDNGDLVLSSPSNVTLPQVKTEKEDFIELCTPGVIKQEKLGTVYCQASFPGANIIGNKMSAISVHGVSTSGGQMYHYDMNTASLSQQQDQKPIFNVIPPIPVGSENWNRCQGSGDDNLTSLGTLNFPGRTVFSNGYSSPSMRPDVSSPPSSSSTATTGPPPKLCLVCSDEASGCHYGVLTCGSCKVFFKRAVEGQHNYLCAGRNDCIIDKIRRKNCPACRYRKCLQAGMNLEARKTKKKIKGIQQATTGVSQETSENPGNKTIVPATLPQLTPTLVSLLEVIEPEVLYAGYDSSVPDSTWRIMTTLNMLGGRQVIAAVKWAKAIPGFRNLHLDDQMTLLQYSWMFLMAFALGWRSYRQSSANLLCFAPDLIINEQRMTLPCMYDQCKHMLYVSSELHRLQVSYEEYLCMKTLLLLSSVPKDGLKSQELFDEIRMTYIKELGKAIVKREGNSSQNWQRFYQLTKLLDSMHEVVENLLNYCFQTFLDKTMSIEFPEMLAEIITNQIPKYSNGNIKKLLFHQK

The target in this assay is Glucocorticoid receptor (Homo sapiens) (UniProt P04150). The assay is described as follows: qHTS assay to identify small molecule agonists of the glucocorticoid receptor (GR) signaling pathway (AID 720691). The settings on record: GR-bla HeLa, beta-lactamase reporter ratio, 18 h; series mostly up to 62.4 µM. In a few lines:
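Compounds in DMSO, alongside positive controls, were added to GR-bla HeLa reporter cells and incubated 18 h at 37 C; GRE-driven beta-lactamase was detected by fluorescence after 2 h with FRET substrate at room temperature.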
A general note: In qHTS, concentration-response curves come from the screen itself.
Take `Cc1cc(O)c2c(c1)C(=O)c1cccc(O)c1C2=O`: the Potency result is “inactive”.

As to `FC(F)(F)/C(=N\OCC1OCCO1)c1ccc(Cl)cc1`, the Potency result was “inactive”.

For `CC(C)=CC(C)(C)C`, the Potency result was “inactive”.

`C=CCOCC(CO)(COCC=C)COCC=C`: the Potency entry was “inactive”.

Turning to `C[C@H](CCC(=O)NCC(=O)O)[C@H]1CC[C@H]2[C@@H]3[C@H](O)C[C@@H]4C[C@H](O)CC[C@]4(C)[C@H]3C[C@H](O)[C@]12C`, the Potency result is “inactive”.

On to `O=S(=O)(O)CCO`, for which the Potency entry is “inactive”.

Take `C[N+](C)(C)CC(O)CCl` (stereo not given): the Potency entry is “inactive”.

Take `CN(C)CCOCCN(C)CCO`: the Potency entry was “inactive”.

For the compound `C=CC(C)(O)CC/C=C(\C)CC` (stereo not given), the Potency result is “inactive”.

`O=C(Nc1cccc(C2=NCCN2)c1)Nc1cccc(C2=NCCN2)c1`: the Potency result is “inactive”.

`CC(C)(c1ccc(Oc2ccc3c(c2)C(=O)OC3=O)cc1)c1ccc(Oc2ccc3c(c2)C(=O)OC3=O)cc1`: the Potency result was “inactive”.

In the case of `CO/N=C(/C(=O)N[C@@H]1C(=O)N2C(C(=O)O)=C(Cn3nnc(C)n3)CS[C@H]12)c1csc(N)n1`, the Potency result is “inactive”.

As for `SCCSCCS`, the Potency result is “inactive”.

In the case of `CC1=NN(c2ccc(S(=O)(=O)O)cc2)C(=O)C1N=Nc1ccccc1` (stereo not given), the Potency result was “inactive”.

In the case of `CCNC(=O)NCCCOc1cccc(CN2CCCCC2)c1`, the Potency entry was “inactive”.

For the compound `C1CCN2C[C@@H]3C[C@@H](CN4CCCC[C@@H]34)[C@H]2C1`, the Potency entry was “inactive”.

As to `CC(C)CCCCCCOC(=O)C1CCCCC1C(=O)OCCCCCCC(C)C` (stereo not given), the Potency entry was “inactive”.

`OCCCCCCCl`: the Potency result is “inactive”.

Consider `CCCCCCCC/C=C\CCCCCCCC(=O)OC[C@@H](O)[C@H]1OC[C@H](O)[C@H]1O`, for which the Potency entry was “inactive”.

Take `Cc1cccc(Nc2ccncc2S(=O)(=O)NC(=O)NC(C)C)c1`: the Potency result is “inactive”.

Regarding `CNC(=O)NC`, the Potency result was “inactive”.

Take `O=C(/C=C/c1ccccc1)NCCO`: the Potency result was “inactive”.

Take `O=C(O)c1ccccc1C(=O)OCc1ccccc1`: the Potency entry was “inactive”.

Regarding `NC(Cc1c[nH]c2ccccc12)C(=O)O` (stereo not given), the Potency result is “inactive”.

With `N#CCCOCCOCCC#N`, the Potency result was “inactive”.

For `COC(OC)C(C)c1ccccc1` (stereo not given), the Potency result is “inactive”.

As to `Cc1ccccc1N1CCN(CCc2nnc3n2CCCC3)CC1`, the Potency entry is “inactive”.

`CCN1CN(CC)CN(CC)C1`: the Potency result was “inactive”.

Consider `Cc1cccc(NC(=S)N(C)C)c1`, for which the Potency entry is “inactive”.

Consider `CCCCCCCC[Si](OCC)(OCC)OCC`, for which the Potency entry was “inactive”.
